Experimental findings from the supplement of paper PMC4466140 are described below.

The first experiment has as its target SpBzz1-D2. Briefly: SPOT peptide array binding signal intensity (averaged, normalized) (arbitrary units (background-subtracted, floor 0; scale differs between SH3 domains)); higher = stronger binding of the SH3 domain to the peptide. The gist of the method:
(§1)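 To measure binding, SH3 domains from four yeast species were fused to GST, expressed in E. coli BL21(DE3) and purified on glutathione Sepharose. Each domain was incubated at 10 μg/ml overnight at 4°C on cellulose membranes with synthetic 15-mer peptides whose cysteines were replaced by serines. Anti-GST antibody, an HRP anti-mouse secondary and luminol were used for detection, and images were quantified with Genespotter. Reported binding signal is normalized, background-subtracted spot intensity averaged over replicates, in arbitrary units that differ between domains.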
For the molecule KRRTSLFPWLHKPGI, the “SPOT peptide array binding signal intensity” value is ≤ 0.

The target of a further experiment is SpCyk3. Described as above. The gist of the method:
as §1
Take KRRTSLFPWLHKPGI: the “SPOT peptide array binding signal intensity” value was 3.

Another experiment addresses SpHof1. Described as above. The gist of the method:
as §1
For the molecule KRRTSLFPWLHKPGI, the “SPOT peptide array binding signal intensity” value is 54.

The next experiment has as its target SpHof1-2. The experiment is described as above. The method in brief:
as §1
As for KRRTSLFPWLHKPGI, the “SPOT peptide array binding signal intensity” value was found to be 2.75.

The target in another experiment is SpHof1-3. The description is as above. The method in brief: as §1
Turning to KRRTSLFPWLHKPGI, the “SPOT peptide array binding signal intensity” value is 586.

A further experiment deals with SpHse1. Described as above. The gist of the method:
as §1
For the molecule KRRTSLFPWLHKPGI, the “SPOT peptide array binding signal intensity” value was found to be 844.

For a further experiment, the target named is SpLsb1. Described as above. The method in brief: as §1
Regarding KRRTSLFPWLHKPGI, the “SPOT peptide array binding signal intensity” value was 0.5.

The target of another experiment is SpLsb4. Described as above. The gist of the method:
as §1
With KRRTSLFPWLHKPGI, the “SPOT peptide array binding signal intensity” value amounted to 8.5.

The target in another experiment is SpMyo1. Described as above. The method in brief:
as §1
On to KRRTSLFPWLHKPGI, for which the “SPOT peptide array binding signal intensity” value came out at 2.5.

The next experiment addresses SpNbp2. Described as above. The method in brief: as §1
For KRRTSLFPWLHKPGI, the “SPOT peptide array binding signal intensity” value stood at 418.

For a further experiment, the target named is SpPex13. The experiment is described as above. The gist of the method: as §1
With KRRTSLFPWLHKPGI, the “SPOT peptide array binding signal intensity” value was found to be 6.5.

The target in the next experiment is SpRvs167. The experiment is described as above. The gist of the method: as §1
Regarding KRRTSLFPWLHKPGI, the “SPOT peptide array binding signal intensity” value was ≤ 0.

The target of a further experiment is SpSla1-D1-D2. The description is as above. The method in brief: as §1
Take KRRTSLFPWLHKPGI: the “SPOT peptide array binding signal intensity” value is ≤ 0.

A further experiment deals with SpSla1-D3. Described as above. The method in brief: as §1
As to KRRTSLFPWLHKPGI, the “SPOT peptide array binding signal intensity” value amounted to 4.
